From PubChem BioAssay
Sampled rows, rich in hits. Any-hit rate of the full collection: about 0.47%.
Mito fusion yeast – qHTS Assay for Small Molecule Inhibitors of Mitochondrial Division or Activators of Mitochondrial Fusion | 320,000 tested, 0.23% active | Potency, µM (top dose mostly 46.1 µM), without a hit: at the top dose growth rescue (activation), hits mostly activators | S. cerevisiae fusion-defective mutant growth rescue, CellTiterGlo 48 h | AID 485298, 2010; note: % of control where 0% means no effect; nearly all actives have a fitted effect of over 45% in size
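S. cerevisiae fusion-defective temperature-sensitive mutants (e.g. fzo1-1, mgm1-5) grown 48 h at 37C in YPEG (ethanol/glycerol non-fermentable) medium with 23 nl compound per well; growth rescue read as CellTiterGlo luminescence.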
A-T KAP1 phos – qHTS Assay for Identifying a Potential Treatment of Ataxia-Telangiectasia; F2112 A-T fibroblasts, KAP-1 phosphorylation AlphaLISA; neocarzinostatin DNA damage 30 min before lysis; Potency, µM (highest dose often 57.5 µM), for the others: at the top dose activation, usual class: activators; 320,000 tested, 0.19% active; AID 485349, 2010; note: % of control where 0% means no effect; nearly all actives have a fitted effect of over 45% in size
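hTERT-immortalized A-T patient fibroblasts (F2112), 500 cells/well in OPTI-MEM, 1% FBS, got compounds for 60 min, then NCS for 30 min at 37C. Lysates were then assayed for phospho-KAP-1 by AlphaLISA (anti-pKAP1 donor, anti-KAP1 acceptor beads), 6 hr at 25C.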
Eya2 phos inh – qHTS Assay for Inhibitors of the Phosphatase Activity of Eya2; 330,000 tested, 0.006% active; Protein phosphatase EYA2 (Homo sapiens), O00167; AID 488837, 2010; recombinant Eya2, OMFP fluorescence dephosphorylation (OMFP is methylfluorescein phosphate); Potency, µM (highest dose often 76.9 µM), for inactives: at the top dose activity, negative = inhibition, usual class: inhibitors; note: % is set by controls: 0 for no effect and ±100 for the full control effect
Target sequence (O00167 whole entry, looked up): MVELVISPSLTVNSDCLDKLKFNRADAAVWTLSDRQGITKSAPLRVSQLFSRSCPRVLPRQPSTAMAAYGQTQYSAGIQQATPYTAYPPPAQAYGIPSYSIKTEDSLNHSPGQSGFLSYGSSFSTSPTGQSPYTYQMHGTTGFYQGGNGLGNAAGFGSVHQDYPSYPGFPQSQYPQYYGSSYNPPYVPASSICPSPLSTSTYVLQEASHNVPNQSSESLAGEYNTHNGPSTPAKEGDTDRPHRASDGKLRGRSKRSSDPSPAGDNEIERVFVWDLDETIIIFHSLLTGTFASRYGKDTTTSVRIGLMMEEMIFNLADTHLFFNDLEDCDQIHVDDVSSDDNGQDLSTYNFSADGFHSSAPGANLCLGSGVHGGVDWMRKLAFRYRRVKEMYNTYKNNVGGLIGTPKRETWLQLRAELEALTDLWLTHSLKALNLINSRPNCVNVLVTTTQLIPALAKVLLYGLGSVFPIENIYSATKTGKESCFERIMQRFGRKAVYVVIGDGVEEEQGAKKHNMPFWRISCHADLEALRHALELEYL
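Eya2 (0.2 uM) preincubated 10 min at ambient with compound, then OMFP substrate added at 50 uM; 10 min reaction in 50 mM HEPES pH 7.5, 50 mM NaCl, 5 uM MgCl2, 0.05% BSA, 1 mM DTT. Fluorescence read at Ex 485/Em 525 nm.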
N370S GC mod – qHTS Assay for Inhibitors and Activators of N370S glucocerebrosidase as a Potential Chaperone Treatment of Gaucher Disease; Lysosomal acid glucosylceramidase (Homo sapiens), P04062; N370S GC spleen homogenate, 4MU-glucoside fluorescence; Potency, µM (titrated, usually from 59.4 µM), inactives show top-dose activity change, negative = inhibition, actives largely listed as inhibitors; 330,000 tested, 0.092% active; AID 2101, 2009;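 note: 0% = full enzyme activity and -100% = no enzyme basal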
Numbers without * were called inactive; ? = inconclusive; . = not tested or not shown; [ ] = remark or other dose. Calls come from the whole dose curve; as a rule, active = well fitted curve in the direction sought with a large enough effect; inconclusive = small, poorly fitted or top-dose-only effect, or another doubt; inactive = no such curve, though single readings can be large; an effect the other way counts as inactive or inconclusive. Potency is the fitted concentration of half-maximal effect.

SMILES | Mito fusion yeast | A-T KAP1 phos | Eya2 phos inh | N370S GC mod
COC(=O)c1c(N2C(=O)CC(Sc3ncccc3C(=O)O)C2=O)sc(C)c1C (stereo unspecified) | -4.2% | -10.3% | -2.8% | -7.7%
Cc1ccc(O)c(C(=O)/C=C/c2ccc3c(c2)OCCCO3)c1 | 18.3% | 15.8µM* | -5.5% | 16.3%
O=C(O)C(Cc1ccccc1)NS(=O)(=O)c1ccc2c(c1)OCCO2 (stereo unspecified) | -1.2% | -6.8% | 20.0% | .
COc1ccccc1OCC(=O)NNC(=O)CCCC(=O)NNC(=O)COc1ccccc1OC | 0.7% | -6.4% | -3.3% | 1.0%
COCCCNc1nc2ccccc2nc1NS(=O)(=O)c1ccc(OC)cc1 | -6.3% | 22.9% | 3.7% | 14.5%
COc1cc(C=C(c2nc3ccccc3s2)c2nc3ccccc3s2)cc(OC)c1O | 17.8µM* | -9.0% | 4.4% | 6.8%
CC1CCN(C2=C(NS(=O)(=O)c3ccc(Cl)cc3)C(=O)c3ccccc3C2=O)CC1 | 15.8µM* | -8.3% | 1.1% | 18.8%
COC(=O)CNc1c(-c2ccccc2)nc2ccc(Br)cn12 | 0.6% | . | -35.8% | 11.2µM*
COc1ccc(CCNC(=O)c2cc(=O)c3cc(C)ccc3o2)cc1 | -8.7% | 5.4% | -4.1% | -0.9%
CCN1C(=O)[C@H]2[C@@H](c3ccc(-c4ccc(Cl)c(Cl)c4)cc3)N[C@@](CC(C)C)(C(=O)OC)[C@H]2C1=O | 16.0% | 35.5µM* | -5.6% | -14.8%
COCCNC(=O)C(c1ccc(C)cc1)N(CCOC)C(=O)CCC(=O)Nc1ccccn1 (stereo unspecified) | 2.5% | 11.3% | 1.4% | -2.6%
CN(C(=O)CSc1nnc(Cc2cccc3ccccc23)n1N)C1CCS(=O)(=O)C1 (stereo unspecified) | -7.3% | -5.4% | -23.2% | 1.0%
O=C(c1cccc2ccccc12)N1CCN(CC2CC=CCC2)CC1 (stereo unspecified) | 9.5% | 4.0% | 7.0% | -6.6%
Nc1nc2ccccc2n1/N=C/c1ccc([N+](=O)[O-])s1 | 11.2µM* | -4.4% | 7.0% | -0.6%
CCN(CC)C(=S)SCC(=O)c1ccc(Br)cc1 | 11.2µM* | 28.3% | -7.5% | 16.3%
CCOC(=O)c1c(-c2ccccc2)csc1NC(=O)C(C)NCCCN1CCOCC1 (stereo unspecified) | 10.5% | -0.9% | -4.6% | -14.0%
Cc1ccc(Nc2ccc(C(N)=O)cc2[N+](=O)[O-])cc1C | ? | 25.1µM* | -12.5% | 13.1%
O=C(OCc1ccccc1)c1ccccc1O | . | -0.1% | 5.8% | 10.6%
C=CCc1ccc(OCC(O)CN2CCN(c3ccccc3)CC2)c(OC)c1 (stereo unspecified) | -21.8% | 20µM* | -5.8% | -25.6%
O=C(CNC(=O)Cc1ccccc1)N=Nc1c(O)[nH]c2ccccc12 | 4.6% | 4.4% | -0.3% | -7.9%
NC(=S)NNC(=O)COc1ccccc1O | 2.8% | 15.8µM* | 7.6% | -10.4%
Cc1ccc(N(CC(=O)NC(C)(C)C)C(=O)CCC(=O)Nc2nccs2)cc1C | 1.3% | 6.9% | 5.4% | -0.2%
O=C(COC(=O)c1ccccc1C(=O)c1ccccc1)Nc1ccc(SC(F)F)cc1 | 15.8µM* | 14.5% | 3.7% | ?
Cc1ccc(-c2cc(C(=O)NCCCN3CCOCC3)c3ccccc3n2)cc1C | 6.31µM* | 0.3% | -8.5% | ?
O=C(CC(c1ccccc1)c1ccccc1)NCCOCc1ccccc1 | 0.6% | 3.9% | -3.2% | -15.8%
SMILES | Mito fusion yeast | A-T KAP1 phos | Eya2 phos inh | N370S GC mod
Nc1ccc(N2CCN(c3cccc(Cl)c3)CC2)cc1 | 3.98µM* | 1.0% | 0.7% | 9.5%
O=C(Nc1cccc(/C=C/c2nc3ccccc3c(=O)[nH]2)c1)c1ccccc1Cl | 0.7% | -5.2% | 9.9% | 2.2%
C=CCc1c(C)nc(-c2ccccc2)nc1N/N=C/c1ccccc1 | -1.2% | 2.9% | -4.3% | 15.8µM*
COc1cc2c(c(OC)c1OC)-c1c(cc3c(c1O)OCO3)C[C@@H](C)[C@@H](C)C2 | 17.8µM* | -25.8% | -3.8% | -3.2%
O=S(=O)(Nc1cc2nc3ccccc3nc2n1Cc1ccccc1)c1ccc(Cl)cc1 | -1.1% | 25.1µM* | 0.0% | -19.5%
COc1ccc(C(=O)Nc2cccc(/C=C/c3nc4ccccc4c(=O)[nH]3)c2)cc1 | -4.2% | 20µM* | -14.8% | 3.5%
CC1=C(c2ccc(C)cc2)[N+](=O)C(C)(C)N1[O-] | 4.7% | 4.4% | 3.4% | 7.5%
CC1(c2ccc(OC(F)F)cc2)NC(=O)N(CC(=O)Nc2cccc(S(N)(=O)=O)c2)C1=O (stereo unspecified) | -0.7% | 13.6% | 7.3% | -4.2%
CCCN(CCC)Cc1c(C(=O)OCC)nnn1-c1nonc1N | -1.5% | 3.7% | -6.6% | -8.5%
Cc1ccc2c(c1)C(=O)CC(O)(C(F)(F)F)O2 (stereo unspecified) | -5.0% | 3.55µM* | 11.0% | -2.8%
O=[N+]([O-])c1ccc2oc(C(O)c3cccc(Cl)c3)cc2c1 (stereo unspecified) | 25.1µM* | -4.4% | 6.8% | 1.0%
Nc1nc(N2CCN(c3cccc(Cl)c3)CC2)n[nH]1 | -0.2% | 3.6% | -5.1% | -3.9%
CCCn1nc(NC(=O)c2ccco2)c2cc3cc(C)ccc3nc21 | 2.2% | 22.4µM* | -0.9% | 10.9%
CCN1/C(=C/C=C/C=C/C=C/c2sc3ccccc3[n+]2CC)Sc2ccccc21 | -7.9% | 13.0% | 14.4% | -8.2%
Oc1ccc(N2CCN(c3nc(-c4cccs4)nc4ccccc34)CC2)cc1 | 2.1% | 6.7% | -3.8% | ?
Cc1c(NC(=O)c2cccs2)cccc1-c1nc2ccccc2s1 | 15.8µM* | 8.4% | -2.7% | 11.9%
O=C(NCCc1csc(-c2cccnc2)n1)c1c(F)cccc1F | 10.3% | 39.8µM* | -2.5% | 0.5%
CCCCN(CCCC)CC(O)COc1ccccc1Br (stereo unspecified) | -1.0% | 17.6% | 4.5% | -14.0%
CCC1C(=O)NCCN1C(=O)c1cccc(OC2CCN(S(=O)(=O)N(C)C)CC2)c1 (stereo unspecified) | 15.0% | -1.5% | -16.5% | -2.5%
CCn1c2c(c3cc(OCC(C)C)ccc31)CCCC2=O | 14.1% | 31.6µM* | -6.8% | -2.7%
O=C(O)c1ccc2c(c1)C1C=CCC1C(c1cc3c(cc1Br)OCO3)N2 (stereo unspecified) | 11.2µM* | 1.8% | 9.4% | -10.2%
Cc1c(C(=O)Nc2ccc3c(c2)OCCO3)sc2ncnc(N3CCCCC3C)c12 (stereo unspecified) | 11.2µM* | -4.3% | -0.5% | -2.0%
Cc1ccc(Nc2nc(N)c([N+](=O)[O-])c(N3CCC(C)CC3)n2)cc1C | -27.0% | 31.6µM* | 1.0% | 17.5%
CCOC(=O)CN1C(=O)N[C@@H](c2cccs2)C(C(=O)OC)=C1C | . | . | . | 5.4%[12.8 µM]
